Experimental findings from PubChem BioAssay are described below.

The nature of test [1]: antimalarial activity against Dd2 strain (AID 2302;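 active = growth inhibition above 50% at the single 2 µM test dose, taken to imply half-maximal potency below 2 µM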;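 also: 0% = DMSO untreated growth and 100% = chloroquine plus artemisinin killed control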). The note with it: P. falciparum Dd2 in RBCs, LDH growth readout, 72 h; at 2 µM; hits give high values.
The nature of test [2]: HepG2 cytotoxicity, primary screen, cytotoxicity control for P. falciparum antimalarial project, cell-based, ATP luminescence (AID 2303;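 active = inhibition above 50%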;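 also: 0% = DMSO wells and 100% = digitonin-killed cells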). The note with it: HepG2 viability, 24-48 h, at 10 µM, hits give high values.
For test [3], the target named is L-lactate dehydrogenase (Plasmodium falciparum (isolate CDC / Honduras)) (UniProt Q27743). The test can be described thus: PfLDH activity inhibition – cell lysate, 3D7 strain, counter-screen for P. falciparum growth inhibition project (AID 2304).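 Also: 0% = vehicle and 100% = reference inhibitor.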 The note with it: P. falciparum 3D7 crude extract, LDH APAD/NBT absorbance; at 2 µM; hits give high values. A general note: The purpose of a counterscreen is to sort out artefacts and off-target activity.
Sequence of L-lactate dehydrogenase (Plasmodium falciparum (isolate CDC / Honduras)) (Q27743 whole entry, looked up): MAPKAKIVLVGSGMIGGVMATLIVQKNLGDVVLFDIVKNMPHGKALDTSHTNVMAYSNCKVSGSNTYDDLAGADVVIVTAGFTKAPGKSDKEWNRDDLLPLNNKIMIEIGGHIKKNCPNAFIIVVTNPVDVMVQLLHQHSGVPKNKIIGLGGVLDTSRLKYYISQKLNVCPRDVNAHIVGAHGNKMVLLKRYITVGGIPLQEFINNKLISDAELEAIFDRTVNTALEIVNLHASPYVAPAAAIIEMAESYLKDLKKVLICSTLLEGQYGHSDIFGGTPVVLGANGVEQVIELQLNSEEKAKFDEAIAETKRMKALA

The nature of test [4]: inhibition of 3D7 malaria parasite growth – strain 3D7 (AID 2306).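 Also: 0% = DMSO wells and 100% = chloroquine plus artemisinin control wells.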 To be noted: P. falciparum 3D7 erythrocytic growth, LDH absorbance, 72 h; at 2 µM; hits give high values.
The target in test [5] is Calcium-dependent protein kinase 1 (Plasmodium falciparum (isolate 3D7)) (UniProt P62344). The test can be described thus: PfCDPK1 kinase inhibitors, biochemical, TCAMS library (AID 1159585; cut-off not given, nearly all actives have IC50 up to about 0.98 µM;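 also: inhibitors leave more ATP so luminescence rises with inhibition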). To be noted: recombinant PfCDPK1, Kinase-Glo ATP depletion luminescence.
Sequence of Calcium-dependent protein kinase 1 (Plasmodium falciparum (isolate 3D7)) (P62344 whole entry, looked up): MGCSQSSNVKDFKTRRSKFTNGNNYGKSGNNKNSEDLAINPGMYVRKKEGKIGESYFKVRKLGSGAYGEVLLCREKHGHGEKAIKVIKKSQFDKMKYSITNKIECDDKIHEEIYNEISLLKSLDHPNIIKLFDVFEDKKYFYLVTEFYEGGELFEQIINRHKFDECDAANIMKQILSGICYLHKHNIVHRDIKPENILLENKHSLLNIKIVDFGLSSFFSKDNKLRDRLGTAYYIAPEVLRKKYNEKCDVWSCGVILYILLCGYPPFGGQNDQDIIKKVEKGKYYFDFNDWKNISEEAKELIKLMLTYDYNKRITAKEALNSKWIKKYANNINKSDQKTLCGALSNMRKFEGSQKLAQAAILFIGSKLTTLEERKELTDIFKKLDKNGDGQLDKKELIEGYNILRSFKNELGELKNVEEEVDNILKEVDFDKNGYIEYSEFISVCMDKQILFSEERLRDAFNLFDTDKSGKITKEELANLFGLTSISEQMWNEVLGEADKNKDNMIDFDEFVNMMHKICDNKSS
Test [6] addresses Plasmodium falciparum protein kinase 6 (PK6, PF3D7_1337100) (UniProt Q8IDW1). Description: PfPK6 kinase inhibitors, biochemical, TCAMS library (AID 1159586). The note with it: recombinant PfPK6, Kinase-Glo ATP depletion luminescence. A general note: Kinase-Glo measures the ATP left after a reaction by luminescence.
For test [7], the target named is Protein kinase 7 (PK7), Plasmodium falciparum 3D7 (PF3D7_0213400) (UniProt Q7YTF7). The test can be described thus: inhibition of Plasmodium PK7 catalytic activity – biochemical, TCAMS antimalarial set, Kinase-Glo luminescence (AID 1159587). The note with it: recombinant PfPK7, Kinase-Glo ATP depletion luminescence.
Sequence of Protein kinase 7 (PK7), Plasmodium falciparum 3D7 (PF3D7_0213400) (Q7YTF7 1-343): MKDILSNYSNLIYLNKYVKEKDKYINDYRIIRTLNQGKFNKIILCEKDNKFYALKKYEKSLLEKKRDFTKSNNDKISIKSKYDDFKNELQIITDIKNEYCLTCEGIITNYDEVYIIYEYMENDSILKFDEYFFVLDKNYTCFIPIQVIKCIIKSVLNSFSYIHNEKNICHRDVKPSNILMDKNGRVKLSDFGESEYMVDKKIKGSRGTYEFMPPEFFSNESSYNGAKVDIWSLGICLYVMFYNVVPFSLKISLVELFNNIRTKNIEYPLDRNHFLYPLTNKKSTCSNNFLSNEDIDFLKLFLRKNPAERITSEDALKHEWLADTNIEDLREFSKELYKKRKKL
For test [8], the target named is Calcium-dependent protein kinase 4 (Plasmodium falciparum (isolate 3D7)) (UniProt Q8IBS5). Description: PfCDPK4 kinase inhibitors, biochemical, TCAMS library (AID 1159588; cut-off not given, nearly all actives have IC50 up to about 0.91 µM). To be noted: recombinant PfCDPK4, Kinase-Glo ATP depletion luminescence.
Sequence of Calcium-dependent protein kinase 4 (Plasmodium falciparum (isolate 3D7)) (Q8IBS5 whole entry, looked up): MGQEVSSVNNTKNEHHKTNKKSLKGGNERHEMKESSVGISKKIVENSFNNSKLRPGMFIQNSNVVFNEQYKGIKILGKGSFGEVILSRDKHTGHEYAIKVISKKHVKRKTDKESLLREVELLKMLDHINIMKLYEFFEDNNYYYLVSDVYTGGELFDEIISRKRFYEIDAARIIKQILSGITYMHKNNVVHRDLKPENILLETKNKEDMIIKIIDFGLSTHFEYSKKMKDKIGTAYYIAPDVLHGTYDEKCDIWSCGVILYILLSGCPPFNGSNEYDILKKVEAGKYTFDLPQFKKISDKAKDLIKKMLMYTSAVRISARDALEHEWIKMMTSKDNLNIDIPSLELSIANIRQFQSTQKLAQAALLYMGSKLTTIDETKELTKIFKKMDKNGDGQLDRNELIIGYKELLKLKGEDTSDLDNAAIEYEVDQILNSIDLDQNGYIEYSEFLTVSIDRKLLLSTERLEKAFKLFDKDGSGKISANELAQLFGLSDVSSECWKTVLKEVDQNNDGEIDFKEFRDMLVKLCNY

A number with no mark means an inactive call. For some of these results: Potency and affinity values are given separately. Active and inactive are the calls of the source. Unless noted, no rule for the calls is given here.

Sequence of Plasmodium falciparum protein kinase 6 (PK6, PF3D7_1337100) (Q8IDW1 1-305): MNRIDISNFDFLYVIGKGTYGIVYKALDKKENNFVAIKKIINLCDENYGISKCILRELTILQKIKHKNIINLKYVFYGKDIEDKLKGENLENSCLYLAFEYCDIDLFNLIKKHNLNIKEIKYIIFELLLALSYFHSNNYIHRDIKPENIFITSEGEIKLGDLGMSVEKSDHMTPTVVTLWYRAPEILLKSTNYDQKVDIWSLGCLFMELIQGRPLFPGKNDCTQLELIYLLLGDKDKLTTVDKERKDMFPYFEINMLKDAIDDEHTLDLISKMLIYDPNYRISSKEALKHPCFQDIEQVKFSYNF

As to `Cc1nc(-c2cccc(NC(C)C(=O)Nc3cc(C(F)(F)F)ccc3N3CCOCC3)c2)cs1` (stereo not given), the growth inhibition in test [1] was 97% (active); in test [4] it was 82% (active). For the same molecule, the figures for the inhibition in test [2] and in test [3] were 3% and -2%, respectively. The outcome in test [5], in test [6], in test [7] and in test [8] was inactive.
As to `CC(=O)Nc1ccc(Nc2cc(C)nc(Nc3ccc(NC(C)=O)cc3)n2)cc1`, the growth inhibition was 65% (active) in test [1] and 99% (active) in test [4]. Further, the inhibition is 4% in test [2] and -2% in test [3]. For the same molecule, the result in test [5], in test [6], in test [7] and in test [8] was inactive.
Regarding `CCOc1cc2c(cc1S(=O)(=O)c1ccc(COc3ccc(C(F)(F)F)cc3)cc1)CCN(C)CC2`, the growth inhibition in test [1] is 14%; in test [4], 87% (active). Further, the inhibition was 27% in test [2] and -5% in test [3]. Besides, the result in test [5], in test [6], in test [7] and in test [8] was inactive.
As to `Cn1c(NC(=O)C2CCCN(C(=O)c3ccc(O)c(-c4ccc(Cl)c(Cl)c4)c3)C2)nc2ccccc21` (stereo not given), the values for the growth inhibition in test [1] and in test [4] were 99% (active) and 98% (active), respectively. Further, the inhibition in test [2] is 0%; in test [3], -3%. The result in test [5], in test [6], in test [7] and in test [8] was inactive.
As to `O=C(Nc1ccc(F)cc1F)NC1CCN(c2ccnc3cc(Cl)ccc23)C1` (stereo not given), the growth inhibition in test [1] was 82% (active); in test [4] it was 100% (active). Further, the inhibition in test [2] was 25%; in test [3], 1%. In addition, the outcome in test [5], in test [6], in test [7] and in test [8] was inactive.
Regarding `COc1ccc2c(NN=Cc3ccccc3F)cc(C)nc2c1`, the growth inhibition is 12% in test [1] and 90% (active) in test [4]. Further, the values for the inhibition in test [2] and in test [3] were 4% and 2%, respectively. Further, the result in test [5], in test [6], in test [7] and in test [8] was inactive.
As to `COc1cccc(C(=O)OC2=C3CCC(=O)C3(C)CCC2=O)c1` (stereo not given), the growth inhibition is 9% in test [1] and 93% (active) in test [4]. Besides, the inhibition in test [2] is 37%; in test [3] it was 2%. For the same molecule, the result in test [5], in test [6], in test [7] and in test [8] was inactive.
For the molecule `CCc1cn2c3c(cc(C(=O)N[C@@H](Cc4cc(F)cc(F)c4)[C@H](O)CNC4CCOCC4)cc13)N(C)S(=O)(=O)CC2`, the growth inhibition in test [1] and in test [4] was 98% (active) each time. Besides, the inhibition is 1% in test [2] and -7% in test [3]. For the same molecule, the outcome in test [5], in test [6], in test [7] and in test [8] was inactive.
Regarding `CN(C)C1CCN(CC#Cc2cc3ncnc(Nc4ccc(OCc5cccc(F)c5)c(Cl)c4)c3s2)CC1`, the growth inhibition in test [1] was 5%; in test [4] it was 85% (active). In addition, the inhibition in test [2] is 34%; in test [3], -5%. Further, the result in test [5], in test [6], in test [7] and in test [8] was inactive.
With `Nc1ncc(-c2ccc3[nH]ccc3c2)c2ccc(-c3ccncc3)cc12`, the growth inhibition in test [1] and in test [4] was 100% (active) each time. Also, the inhibition in test [2] was 42%; in test [3] it was -6%. In addition, the outcome in test [5], in test [6], in test [7] and in test [8] was inactive.
Take `COc1ccc(-n2nc(C)cc2C(=O)NCc2ccc(-c3c(C)noc3C)cc2)cc1`: the values for the growth inhibition in test [1] and in test [4] were 92% (active) and 101% (active), respectively. Moreover, the inhibition in test [2] and in test [3] was 3% each time. In addition, the result in test [5], in test [6], in test [7] and in test [8] was inactive.
Regarding `CCOc1cc(C)ccc1C1CCN(CCCCNC(=O)c2coc(-c3ccc(Cl)cc3)c2)CC1`, the growth inhibition in test [1] was 30%; in test [4] it was 92% (active). Further, the inhibition in test [2] is 34%; in test [3], -3%. In addition, the result in test [5], in test [6], in test [7] and in test [8] was inactive.
On to `COCCNCc1ncsc1-c1ccc2c(Nc3cc(O)ccc3C)ccnc2c1`, for which the growth inhibition in test [1] is 40%; in test [4], 101% (active). Also, the inhibition in test [2] was 9%; in test [3] it was 6%. Besides, the result in test [5], in test [6], in test [7] and in test [8] was inactive.
For `O=C(O)/C=C/c1cccc(F)c1F`, the growth inhibition was 1% in test [1] and 96% (active) in test [4]. The inhibition was 58% (active) in test [2] and -1% in test [3]. Further, the result in test [5], in test [6], in test [7] and in test [8] was inactive.
For `O=C(NCCCc1ccccc1)c1csc(C2CCCN(C(=O)c3ccc(O)c(-c4ccccc4)c3)C2)n1` (stereo not given), the growth inhibition in test [1] and in test [4] was 97% (active) throughout. Also, the inhibition in test [2] and in test [3] was 5% each time. The outcome in test [5], in test [6], in test [7] and in test [8] was inactive.
Take `O=C(/C=C/c1ccc(Cl)c(Cl)c1)N1CCC(CCN2CCC(c3c[nH]c4cnccc34)CC2)CC1`: the growth inhibition in test [1] is 100% (active); in test [4] it was 101% (active). Also, the results for the inhibition in test [2] and in test [3] were 93% (active) and -2%, respectively. In addition, the result in test [5], in test [6], in test [7] and in test [8] was inactive.
Regarding `COc1cccc2c(NN=Cc3cccc(Cl)c3)ccnc12`, the values for the growth inhibition in test [1] and in test [4] were 77% (active) and 101% (active), respectively. In addition, the inhibition in test [2] was 19%; in test [3], 6%. In addition, the result in test [5], in test [6], in test [7] and in test [8] was inactive.
`Cc1ccc(C(=O)Nc2cccc(-c3ccc(N4CCN(C)CC4)nn3)c2)cc1[N+](=O)[O-]`: the growth inhibition is 40% in test [1] and 99% (active) in test [4]. The results for the inhibition in test [2] and in test [3] were 32% and -2%, respectively. Also, the outcome in test [5], in test [6], in test [7] and in test [8] was inactive.
As for `CCCCOc1c(CCNCCCCNCCc2cc(F)c3ccccc3c2OCCCC)cc(F)c2ccccc12`, the growth inhibition in test [1] was 78% (active); in test [4], 96% (active). Also, the inhibition in test [2] was 97% (active); in test [3], -3%. The outcome in test [5], in test [6], in test [7] and in test [8] was inactive.
On to `Cc1ccc(-c2ccc3c(c2)C=C(C(=O)NC2CCN(CCNC(=O)c4cccc(C(F)(F)F)c4)CC2)CCC3)cc1`, for which the growth inhibition is 56% (active) in test [1] and 100% (active) in test [4]. The inhibition in test [2] is 25%; in test [3] it was -3%. Also, the result in test [5], in test [6], in test [7] and in test [8] was inactive.

One may read the inhibition as the relative decrease from the control value, in per cent.
